Shown are actives, neighbours in structure and some others; about 1.8% of the full set was active somewhere.
RGS4 inhibitor – blocks human RGS4-accelerated GTP hydrolysis. Transcreener GDP fluorescence polarization, RGS4-accelerated GTP hydrolysis. P49798. actives 0.039% (n = 390,000). Potency, µM (highest dose often 114 µM), actives largely listed as inhibitors; note: nearly all actives have a fitted effect of over 75% in size
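MLSMR compounds (23 nl, pin-transferred) preincubated 10 min at room temperature with a 500nM (2x) first reagent, then RGS4 at 900nM (2x) plus Transcreener GDP mix added; fluorescence polarization (620/688 nm) read before and after 90 min at 30 °C.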
GLP-1R agonist – GLP-1 receptor (human) agonism; actives 0.007% (n = 380,000); Potency, µM (top dose mostly 45.6 µM), hits mostly activators; HEK293 GLP-1R CRE-luciferase, luminescence, 4-6 h; cells express a hypersensitive GLP-1R form
GLP1R cytotox – cytotoxicity counter-screen for GLP-1 receptor inverse agonists | AID 624418 | actives 0.13% (n = 410,000) | HEK293 cAMP-luciferase reporter cells, luminescence, 24 h | Potency, µM (titrated, usually from 38.3 µM), hits mostly inhibitors;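 note: loss of luciferase light is scored as toxicity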
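Cells in DMEM/10% Nu serum/1% pen-strep, 1536-well format. Pre-incubated 12 h, dosed with 23 nL compound, incubated a further 24 h. Luciferase detection, 12 min at room temp, luminescence.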
GCN5L2 inh – blocks human GCN5L2 histone acetyltransferase; Q92830; GCN5L2 HAT assay, ThioGlo1 CoA-SH fluorescence; Potency, µM (titrated, usually from 58.9 µM), hits mostly inhibitors; actives 0.21% (n = 390,000); AID 504327
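GCN5L2 (20 nM) in 50mM HEPES pH 7.5, 0.1mM EDTA, 0.01% Tween-20 preincubated 15 min with compounds at room temperature. Reaction started with H3(1-25) 75uM, acetyl-CoA 70uM, ThioGlo1 50uM; CoA-thiol fluorescence (Ex340/Em540) read at 0 and 20 min.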
GLP1R inv ag – acts as inverse agonist at human GLP-1 receptor; Potency, µM (series often up to 38.3 µM), hits mostly inhibitors; HEK293 GLP-1R CRE-luciferase, luminescence, 24 h; GLP-1R form is constitutively active; actives 1.6% (n = 410,000); P43220; note: nearly all actives have a fitted effect of over 55% in size
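qHTS in 1536-well format: reporter HEK293 cells expressing constitutive GLP-1R activity in DMEM + 10% Nu serum, 24 hr with compounds at 37 deg C, luminescence read after 12 min with detection reagent.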
PTHR1 agonist – PTHR1 (human) receptor agonism | actives 0.075% (n = 410,000) | Potency, µM (top dose mostly 115 µM), usual class: activators | AID 743266 | HEK293 GP2 PTHR1 cells, GloSensor cAMP luminescence, 1 h; note: nearly all actives have a fitted effect of over 55% in size
Target sequence (Q03431 whole entry, looked up): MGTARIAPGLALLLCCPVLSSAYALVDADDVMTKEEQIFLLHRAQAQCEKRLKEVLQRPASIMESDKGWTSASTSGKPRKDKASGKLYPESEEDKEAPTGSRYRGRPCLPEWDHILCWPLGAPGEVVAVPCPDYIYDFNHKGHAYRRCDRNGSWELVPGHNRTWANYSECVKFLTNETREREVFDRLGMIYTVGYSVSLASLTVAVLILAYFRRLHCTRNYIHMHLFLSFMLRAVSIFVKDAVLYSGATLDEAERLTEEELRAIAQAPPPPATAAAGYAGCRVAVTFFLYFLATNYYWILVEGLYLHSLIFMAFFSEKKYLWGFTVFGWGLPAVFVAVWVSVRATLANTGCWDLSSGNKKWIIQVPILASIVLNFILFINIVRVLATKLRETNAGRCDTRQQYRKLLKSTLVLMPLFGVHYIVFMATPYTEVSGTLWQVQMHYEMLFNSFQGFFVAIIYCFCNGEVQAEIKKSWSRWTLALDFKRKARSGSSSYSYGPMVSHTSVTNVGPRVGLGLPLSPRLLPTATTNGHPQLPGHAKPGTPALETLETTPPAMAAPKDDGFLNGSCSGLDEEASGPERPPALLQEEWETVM
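HEK-293-derived GP2 cells expressing PTHR1 and a GloSensor cAMP reporter, 3,000/well, plated overnight, given luciferin plus IBMX (each 0.5 mM as added) for 1 h at 37 °C, then compound for 1 h at 37 °C. Luminescence was read after 15 min at room temperature.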
Numbers stand for hits; n = inactive; u = inconclusive; x = no result given; [ ] = remark or other dose. Calls come from the whole dose curve; as a rule, active = well fitted curve in the direction sought with a large enough effect; inconclusive = small, poorly fitted or top-dose-only effect, or another doubt; inactive = no such curve, though single readings can be large; an effect the other way counts as inactive or inconclusive.

SMILES	RGS4 inhibitor	GLP-1R agonist	GLP1R cytotox	GCN5L2 inh	GLP1R inv ag	PTHR1 agonist
COc1ccc(NC(=O)CSc2nnc(-c3ccccc3Cl)n2Cc2ccco2)c(OC)c1	n	n	n	n	7.08µM	n
Cc1cc(C)cc(-n2ncc3c2CCCC3NC(=O)c2cc(C)oc2C)c1 (stereo not given)	n	n	n	n	13µM	n
Cc1cccc(C)c1NC(=O)c1ccc2sc([C@@H]3O[C@H](CO)[C@H](O)[C@H](O)[C@H]3O)nc2c1	x	n	n	x	n	n
O=C(Nc1cccc2c1CCCC2)c1cc([N+](=O)[O-])ccc1Cl	n	n	u	n	3.2µM	n
COC(=O)c1cccc(-n2sc3ccccc3c2=O)c1	n	n	u	1.6µM	u	n
O=C(NCc1ccco1)C1CCCN1C(=O)Nc1ccc(Br)cc1 (stereo not given)	n	n	n	n	n	n
Cc1ccc2c(c1)C1C=CCC1C(C(=O)O)N2 (stereo not given)	x	x	x	25.1µM	x	x
CC1CCCCN1C(=O)CSc1nc(C2CC2)nc2ccccc12 (stereo not given)	n	n	u	n	7.94µM	n
O=C(NCC1CCCO1)C(c1cccs1)N(Cc1ccccc1)C(=O)c1ccc(-c2ccccc2)[nH]1 (stereo not given)	n	n	n	n	u	n
NC(=O)C1CCCCc2c1[nH]c1ccc(Cl)cc21 (stereo not given)	n	n	n	n	12.6µM	n
CN(C)CCC(=O)c1cccc(Br)c1	u	n	n	n	n	n
CN(Cc1ccccc1)C(=O)COC(=O)c1ccc[nH]c1=O	n	n	n	n	n	n
CC(C)(C)c1ccc(C(=O)N2CCC(=O)N([C@H](COCc3ccccc3)Cc3ccccc3)CC2)cc1	x	n	u	x	10µM	n
O=C1OCCN1C(=O)[C@H]1[C@H](c2ccc([N+](=O)[O-])cc2)C(c2ccc(F)cc2)=NN1c1ccccc1	n	n	n	n	u	n
CCN(CC)CCNC(=O)c1ccc(Cn2c(SCc3ccccc3)nc3cccnc32)cc1	n	x	n	n	u	n
COc1ccc(Cl)cc1NC(=O)CN1Cc2ccccc2C1=O	n	x	n	n	n	n
CN(C)CC/C=C1/c2ccc(F)cc2Sc2ccc(Cl)cc21	n	n	u	x	u	n
COc1cccc(C(=O)NCC(C)(C)SCc2ccc(F)cc2)c1	n	n	n	n	11.2µM	n
O=S(=O)(c1cccs1)N1CCN(CC(O)COc2cccc(Br)c2)CC1 (stereo not given)	n	n	n	n	8.9µM	n
Cc1c(NC(=O)C(C)(C)Oc2ccc(Cl)cc2)cccc1-c1nc2ccccc2o1	n	x	n	n	11.2µM	n
CCO[C@@H]1OC(C(=O)N2CCN(Cc3ccc4c(c3)OCO4)CC2)=C[C@H](C2CCCCC2)[C@H]1CCCO	n	n	n	n	11µM	n
CCOc1ccc(N2C(=O)c3[nH]nc(-c4ccccc4)c3C2c2ccc(O)c(OC)c2)cc1 (stereo not given)	n	x	n	n	n	n
COc1ccc2c(C)cc(SCC(=O)NC3CCCC3)nc2c1	n	n	n	n	11µM	n
COc1ccc(C(CNC(=O)c2ccccc2SC)N(C)C)cc1 (stereo not given)	n	n	n	n	n	n
CCOc1cc(/C=N/NS(=O)(=O)c2ccccc2)ccc1OS(=O)(=O)c1ccc(C)cc1	n	n	n	n	8.9µM	n
SMILES	RGS4 inhibitor	GLP-1R agonist	GLP1R cytotox	GCN5L2 inh	GLP1R inv ag	PTHR1 agonist
Cc1ccc2c(CC(=O)Nc3ccc(S(=O)(=O)N4CCCC(C)C4)cc3)coc2c1 (stereo not given)	n	x	n	n	10µM	n
CC(C)(C)c1ccc(C(=O)CCC(=O)NCc2ccccc2)cc1	u	n	n	n	7.9µM	n
COC(=O)N/N=C/c1cc(Cl)c(OCc2ccccc2F)c(OC)c1	n	n	n	n	10µM	n
Cc1ccc(NC(=O)c2cc(S(=O)(=O)N3CCCc4ccccc43)ccc2F)cc1F	n	x	n	n	13µM	n
Clc1ccc(/C=N/Nc2ncnc3ccccc23)cc1Cl	n	n	2.2µM	n	u	n
COc1cccc(CNC(=O)[C@@H]2CCCN2C(=O)[C@H]2CCCCN2C(=O)OC(C)(C)C)c1	x	n	n	x	n	n
CCOC(=O)c1c(-c2ccc(-c3ccccc3)cc2)csc1NC(=O)CNCCN(C)C	u	n	n	n	10µM	n
Cc1ccc(Nc2cc(C(=O)NC3CCCC3)c3ccccc3n2)cc1C	n	x	n	n	n	n
COC(=O)CSc1n[nH]c(=S)s1	n	n	n	n	n	n
Cc1cc(=O)[nH]c(SCC2COC3(CCCCC3)O2)n1 (stereo not given)	n	n	n	n	n	n
Cc1ccc(NC(=O)Nc2cc(C(F)(F)F)c[nH]c2=O)cc1	n	n	n	n	10µM	n
O=C(NCCN1CCCC1)c1ccc(Cl)cc1	n	n	n	n	n	n
CCCC[C@H](NC(=O)[C@H](CO)NC(=O)[C@H](Cc1ccc(O)cc1)NC(=O)[C@H](CO)NC(C)=O)C(=O)N[C@@H](CCC(=O)O)C(=O)N[C@@H](Cc1cnc[nH]1)C(=O)N[C@H](Cc1ccccc1)C(=O)N[C@@H](CCCNC(=N)N)C(=O)N[C@@H](Cc1c[nH]c2ccccc12)C(=O)NCC(=O)N[C@@H](CCCCN)C(=O)N1CCC[C@H]1C(=O)N[C@H](C(N)=O)C(C)C	x	x	x	n	x	x
CC(C)c1ccc(NC(=O)CSC2=Nc3ccccc3C3=NC(CC(=O)NC4CCCCC4)C(=O)N23)cc1 (stereo not given)	n	x	n	n	10µM	n
CC(C)n1c(NCCO)nc2ccccc21	n	n	n[7.66 µM]	n	n[7.66 µM]	n
Cc1sc(NC(=O)c2ccco2)c(CN2CCCCC2)c1C	n	n	n	n	6.31µM	n
Cc1nn(CC2CC2)c(=O)n1-c1ccc(Oc2ccccc2)cc1	n	n	n	n	u	n
CCOc1nc(Nc2ccc(OC)c(Cl)c2)nc(N2CCN(c3ccc(OC)cc3)CC2)n1	n	n	n	n	4.5µM	n
CCOC(=O)C(=NCCOC)NNc1cc(Cl)ccc1Cl	n	n	n	n	2.8µM	n
C=C(C)COc1ccc(-c2n[nH]c(C)c2Oc2ccccc2OC)c(O)c1	n	n	n	n	7.94µM	n
CCn1cc(C(=O)NCCCN2CCCC(C)C2)c(=O)c2cc(S(=O)(=O)N3CCc4ccccc4C3)ccc21 (stereo not given)	n	n	n	n	10µM	n
CN(C)CCCNc1nc(N)c([N+](=O)[O-])c(NC2CCCCC2)n1	n	n	n	n	13µM	n
C=C(C)COc1ccc(-c2[nH]ncc2-c2ccc(OC)cc2)c(O)c1	n	n	n	n	11.2µM	n
